Data on 93 compounds can be found in PubChem BioAssay AID449762 (Southern Research Specialized Biocontainment Screening …, 2010).

Broadly, the inhibition is the drop in the measured response relative to a control, in per cent.

Each structure is given as a SMILES string. The campaign covered roughly 330,000 compounds. About 1,900 (0.58%) were called active. About 4% were inconclusive and are not listed. Rule as the data show it: inconclusive = inhibition above about 70% without an active follow-up result; inactive = below that. Not all results are given here. Entries with a potency or affinity are not part of this list.

The test can be described thus: M. tuberculosis growth inhibition, HTS (AID 449762).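 Also: bacterial growth assessed after seven days of incubation.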 The following applies: M. tuberculosis H37Rv growth inhibition, 7H9 media; at 25 µM; hits give high values.
For `C=CCn1c(C)c(/C=C/c2cc[n+](C)cc2)c2ccccc21`, the inhibition was 0.73% (inactive). In the case of `Cc1ccc2[nH]cc(/C=C/c3cc[n+](C)cc3)c2c1`, the inhibition was -0.27% (inactive). For `Cc1c(C)n2c(SCC(=O)Nc3cccc4ccccc34)nnc2[nH]c1=O` the value was 5.62% (inactive); for `Cc1onc(-c2c(Cl)cccc2Cl)c1C(=O)O/N=C(\C#N)c1c(Cl)cccc1Cl`, -0.37% (inactive). On to `C/C(=N\OC(=O)c1c(-c2c(F)cccc2Cl)noc1C)c1nccs1`, for which the inhibition is 3.84% (inactive). For `CCOC(=O)[C@H]1[C@H]2COc3ccc(Br)cc3[C@@H]2N2C(=O)N(c3ccccc3)C(=O)[C@@]12C` the value was 6.24% (inactive); for `CCOc1ccc(CNC(=O)C2CCCN(S(=O)(=O)N3CC(C)CC(C)C3)C2)cc1OC` (stereo not drawn), -1.45% (inactive); for `COC(OC)c1ccnc(-c2ccc(OC(C)=O)cc2)n1`, 0.19% (inactive). For `COC(OC)c1ccnc(-c2ccc(OC(=O)c3ccccc3)cc2)n1` the value was 57% (inactive); for `CCC[N+](CC#Cc1ccccc1)(CCC)CC(=O)OC`, 0.57% (inactive); for `Cc1occc1-c1nnc(SCC(=O)NC2CC2)n1C(C)C`, 6.3% (inactive). As to `CCOCCn1c(=O)c2c(nc3n2CCCN3Cc2ccccc2)n(C)c1=O`, the inhibition was 4.47% (inactive).

For `CCCC(O)(c1ccc(CC)cc1)C(CN1CCOCC1)c1ccccc1` (stereo not drawn), the inhibition was 9.99% (inactive).

With `CCOC(=O)CSc1nc2ccsc2c(=O)n1C1CCN(C(=O)OCC)CC1`, the inhibition was 39.3% (inactive).

As for `CCOC(=O)N1CCC(n2c(SCC(=O)c3ccccc3)nc3ccsc3c2=O)CC1`, the inhibition is -5.37% (inactive). Consider `COc1ccc(/C=N/NC(=O)c2cccc(C(=O)N/N=C/c3ccc(OC)cc3)n2)cc1`, for which the inhibition is -1.47% (inactive).

With `O=C(CN1C(=O)COc2ccccc2C1=O)c1ccc2c(c1)OCCO2`, the inhibition is 4.6% (inactive).

For the compound `O=C(OC(C(=O)c1c[nH]c2ccccc12)c1ccccc1)c1cnccn1` (stereo not drawn), the inhibition is 1.97% (inactive). To `Nc1nnnn1/N=C/c1ccccc1` belongs -0.26% (inactive); to `Nc1nnnn1/N=C/C=C/c1ccccc1`, -3.78% (inactive).

On to `CCOC(=O)N1CCC(N2C(=O)c3ccc(C(=O)Nc4ccc(F)cc4F)cc3C2=O)CC1`, for which the inhibition is -5.69% (inactive).

`CCOC(=O)N1CCN(S(=O)(=O)c2ccc(C(=O)N(CCN(C)C)c3nc4c(C)cccc4s3)cc2)CC1`: the inhibition was -14.4% (inactive). To `CC1=C(c2ccc(F)cc2)[N+](=O)C(C)(C)N1[O-]` belongs -6.06% (inactive); to `Cc1ccc(C(C(=O)NC(C)(C)C)N(Cc2ccccc2)C(=O)c2snc(C(N)=O)c2N)o1` (stereo not drawn), -7.23% (inactive). To `COc1cc(/C=C2/C(=O)N(c3ccccc3)N=C2C)ccc1OS(=O)(=O)c1ccccc1` belongs 11% (inactive).

In the case of `COc1ccc(/C=C2/C(=O)N(c3ccccc3)N=C2C)cc1OC`, the inhibition was 8.2% (inactive). Consider `CCOC(=O)N1CCN(Cc2ccc3ccccc3c2)CC1`, for which the inhibition is 9.89% (inactive).

For `O=C(Nc1cccn2ncnc12)C(Cl)Cl`, the inhibition is 8.05% (inactive). In the case of `CCCCC(=O)Nc1cccn2ncnc12`, the inhibition is -5.05% (inactive). In the case of `Cc1ccc(/C=C2/SC(=S)N(CCC(=O)N3CCOCC3)C2=O)cc1`, the inhibition was -5.59% (inactive). To `CCCn1c(=N)n(CC(=O)c2ccc(Cl)cc2)c2ccccc21` belongs 20.9% (inactive). With `CCCCn1c(=N)n(CC(=O)c2ccc(OC)cc2)c2ccccc21`, the inhibition is 2.91% (inactive). With `Cc1ccc(S(=O)(=O)NCc2ccc(C(=O)NCc3cccnc3)cc2)cc1`, the inhibition is -0.01% (inactive). For `Cc1cc(NC(=O)c2cc(-c3cccc(Cl)c3)on2)no1` the value was 4.25% (inactive); for `O=C(NNS(=O)(=O)c1ccccc1[N+](=O)[O-])c1ccccc1[N+](=O)[O-]`, -1.87% (inactive); for `C=CCSC1=N/C(=C\c2ccc3c(c2)OCO3)C(=O)S1`, 2.93% (inactive). Regarding `CCc1nc(N=C(N)N)nc2ccccc12`, the inhibition is -2.46% (inactive).

`Cc1nc(N=C(N)N)nc2ccccc12`: the inhibition was 0.45% (inactive).

Regarding `Cc1cc(C2C(=O)c3ccccc3C2=O)c(C)c(C)c1C`, the inhibition was 30.3% (inactive).

On to `Cc1ccc(C2C(=O)c3ccccc3C2=O)cc1`, for which the inhibition is 7.43% (inactive).

As for `CC(=O)NC12CC3CC(C1)CC(C(=O)N(C)CC(=O)Nc1cccc(F)c1)(C3)C2`, the inhibition was 6.36% (inactive). For `CC(NC(=O)c1cc(COc2c(F)cccc2F)on1)c1cnn(-c2ccccc2)c1` (stereo not drawn) the value was 1.01% (inactive); for `Cc1sc2ncnc(N3CCC(C(=O)N(C)CC(=O)Nc4ccccc4Cl)CC3)c2c1C`, 67.4% (inactive). To `CCCCn1c(N)c(N(CC(C)C)C(=O)C2CCN(c3ncnc4sc(C)c(C)c34)CC2)c(=O)[nH]c1=O` belongs 54.4% (inactive); to `CNC(=O)CSc1nnc(-c2ccco2)n1-c1cccc(C)c1C`, -8.51% (inactive); to `O=C(Cc1ccc(F)cc1)NCCS(=O)(=O)N1CCN(c2ccccc2)CC1`, -9.43% (inactive). For the compound `COc1ccc(/C=C2\SC(=S)N(Cc3cccnc3)C2=O)cc1C`, the inhibition was 12.2% (inactive). Take `Cc1ccc(S(=O)(=O)N2CCC(C(=O)OCC(=O)NCCc3ccccc3)CC2)cc1C`: the inhibition was 1.72% (inactive). To `CCOC(=O)C1CCN(S(=O)(=O)c2ccc(C)c(C)c2)CC1` belongs -5.37% (inactive). For `COc1cccc(NC(=O)[C@H](Cc2ccccc2)NC(=O)[C@@H]2Cc3ccccc3CN2)c1` the value was -7.04% (inactive); for `O=C(Nc1ccc(C(F)(F)F)cc1-c1ccccc1)c1ccccc1`, -5.73% (inactive); for `O=C(Nc1cnccn1)C1c2ccccc2Oc2ccccc21`, -4.63% (inactive). For the compound `CCOC(=O)c1c(C)[nH]c(C)c1C(=O)CN1C(=O)NC2(CCC(C)CC2)C1=O` (stereo not drawn), the inhibition is -4.05% (inactive). `CCc1ccc2oc(-c3cc(N)cc(C)c3O)nc2c1`: the inhibition was 42.6% (inactive). For `CCc1ccc2oc(-c3cc(N)ccc3O)nc2c1` the value was -0.82% (inactive); for `O=C(O)c1cc(O)c2c(c1)C(=O)c1cc(O)cc(O)c1C2=O`, -5.47% (inactive); for `O=C1c2cc(O)cc(O)c2C(=O)c2c1cc(O)c([C@@H](CO)CCO)c2O`, -12.7% (inactive). To `CCOc1ccccc1NC(=S)NC1CCCCC1` belongs -19.5% (inactive). `CCc1nn(CC(=O)NCCN2CCN(C)CC2)c(=O)c2cc3c(OC)cccc3n12`: the inhibition was 7.05% (inactive). For `CCc1ccc(N=CC2=C(O)CC(c3ccco3)CC2=O)cc1` (stereo not drawn), the inhibition is 0.59% (inactive).

Regarding `Cc1ccc(N=CC2=C(O)CC(c3ccco3)CC2=O)cc1` (stereo not drawn), the inhibition is -6.24% (inactive). For the compound `Cc1cccc(C)c1NC(=O)C1NC(=O)CC1c1ccccc1` (stereo not drawn), the inhibition was 17.9% (inactive). Take `CCOc1ccc(C2/C(=C(/O)c3ccc(S(=O)(=O)N4CCCCC4)cc3)C(=O)C(=O)N2CCCOC)cc1OC` (stereo not drawn): the inhibition is -12.5% (inactive). To `COc1ccc(N(C(C)C(=O)NN=C2CCCC2)S(C)(=O)=O)cc1` (stereo not drawn) belongs -2.55% (inactive). For `Cc1ccc2cccc(Oc3ncnc4sc(C)c(C)c34)c2n1` the value was 42% (inactive); for `COc1ccc(-n2ccnc2)cc1`, 1.26% (inactive). For `COc1ccc2oc(C(=O)OCC(=O)Nc3cc(S(=O)(=O)N4CCOCC4)ccc3OC)c(C)c2c1` the value was 0.56% (inactive). For the compound `COc1ccccc1C(=O)NNC(=O)C(=O)NC(C)C`, the inhibition is 61.6% (inactive).

On to `Cc1ccc2nc(SCc3nc4c(cnn4-c4ccccc4)c(=O)[nH]3)[nH]c2c1`, for which the inhibition is 0.73% (inactive). To `Cc1ccc(-c2nc3ccccc3o2)cc1NC(=S)NC(=O)/C=C/c1ccco1` belongs -10.3% (inactive); to `Cc1ccc(-c2nc3ccccc3s2)cc1NC(=S)NC(=O)/C=C/c1ccco1`, -2.81% (inactive). For `CCOC(=O)[C@H]1[C@H]2COc3ccccc3[C@@H]2N2C(=O)c3cc(F)c(F)cc3NC(=O)[C@@]12C` the value was -2.93% (inactive); for `CC(C)NS(=O)(=O)c1ccc(OCC(=O)NCC2CCCO2)c(Cl)c1` (stereo not drawn), -3.59% (inactive); for `CC(C)(C)c1ccc(C(=O)OCCNC(=O)c2c(Cl)nc3ccccn23)cc1`, -5.57% (inactive). With `COc1ccc(NC(=O)c2c(Cl)nc3ccccn23)cc1`, the inhibition was 9.69% (inactive).

For the compound `CSc1ccccc1C(=O)N1CCN(c2cccc(Cl)c2)CC1`, the inhibition was -1.96% (inactive). For `O=S1(=O)CCC(n2ncc3c2/C(=C/c2ccccc2)CC3)C1` (stereo not drawn) the value was 4.34% (inactive); for `Cn1c(CNC(=O)c2ccco2)nnc1SCC(=O)c1ccc(F)cc1`, -2.19% (inactive); for `O=C(Nc1ccccc1)C1=C[C@@H](C2CC2)C[C@@H](OCc2ccc(CO)cc2)O1`, 5.14% (inactive).

As for `O=C(Nc1ccccc1)C1=C[C@H](C2CCCCC2)C[C@H](OCc2ccc(CO)cc2)O1`, the inhibition was 8.7% (inactive). As to `O=C(c1cc(-c2ccncc2)nc2ccccc12)N1CCN(Cc2ccccc2)CC1`, the inhibition was -9.48% (inactive). To `Cc1ccccc1CN1CCN(C(=O)c2cc(-c3ccncc3)nc3ccccc23)CC1` belongs 12.1% (inactive); to `C[C@H]1CC[C@]2(O[C@H](CCO)C[C@H](O)[C@H]2O)O1`, 3.36% (inactive); to `O=C(Nc1cc(F)ccc1F)C1CCCO1` (stereo not drawn), -6.27% (inactive). For `Cc1ccc(C(=O)Nc2ccc([N+](=O)[O-])cn2)o1` the value was -6.44% (inactive); for `C=CCc1c(C)nc(SC)nc1Nc1ccc(C)cc1`, 56% (inactive). For `C=CCc1c(C)nc(SC)nc1Nc1ccc(C(=O)O)cc1` the value was -7.64% (inactive); for `Cc1cccc(C(=O)NCc2nnc(SCC(=O)N3CCN(c4ccccc4)CC3)n2C)c1`, 0.25% (inactive). Take `CSc1ncc(C(=O)Nc2ccccc2C)c(C)n1`: the inhibition is 58.1% (inactive).

For the compound `CSc1ncc(C(=O)Nc2ccccc2Cl)c(C)n1`, the inhibition is 6.57% (inactive). For `Cc1ccc(NC(=O)COC(=O)CCn2c(C)csc2=O)cc1S(=O)(=O)N1CCOCC1` the value was -2.47% (inactive). To `O=[N+]([O-])c1ccc(Nc2ccc(Cl)cc2)nc1` belongs 25.4% (inactive).

With `O=C(O)c1ccc(Nc2ncc([N+](=O)[O-])cc2[N+](=O)[O-])cc1`, the inhibition is 3.64% (inactive).
